Measurements as given in PubChem BioAssay AID1159580 (chemical genetic matrix, 2015).
Where “and” joins values, the source holds several entries; their conditions need not be identical. Identical values can stand only once. The campaign covered roughly 5,500 compounds. About 2,000 (36%) were called active. Another 18% or so got no clear call; they are omitted. No stated cut-off is given here; in the data, active means normalized growth mostly below about 0.91 (no sharp cut-off); inconclusive means no clear call, values can overlap the other calls; inactive means mostly above about 0.92. The list shows a part of the results.

Experiment: chemical genetic growth profiling, strain panel (AID 1159580);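 further: tested at 20 µM; growth read once vehicle control cultures reached saturation at 30 °C; 1 = growth at the plate median or of vehicle wells; lower values mean less growth of the strain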
Conditions: growth OD

Measured: normalized growth

C#CCN(C)Cc1ccccc1
inactive: S. cerevisiae deletion strains, locus YJR075W, strain HOC1, active compounds read low 0.991 | S. cerevisiae deletion strains, locus YKL009W, strain mrt4, active compounds read low 1.02 | S. cerevisiae deletion strains, locus YKL068W, active compounds read low 1 | S. cerevisiae deletion strains, locus YKL085W, strain MDH1 (second series), active compounds read low 1 | S. cerevisiae deletion strains, locus YKL085W, strain MDH1, active compounds read low 1 | S. cerevisiae deletion strains, locus YKL160W, strain elf1, active compounds read low 1.01 | S. cerevisiae deletion strains, locus YKL190W, strain CNB1, active compounds read low 0.997 | S. cerevisiae deletion strains, locus YKR001C, strain vps1, active compounds read low 1.02 | S. cerevisiae deletion strains, locus YKR026C, strain gcn3, active compounds read low 1.02 | S. cerevisiae deletion strains, locus YKR091W, strain srl3, active compounds read low 1.02 | S. cerevisiae deletion strains, locus YLL001W, strain dnm1, active compounds read low 1.02 | S. cerevisiae deletion strains, locus YLL026W, active compounds read low 1 | S. cerevisiae deletion strains, locus YLL041C, strain sdh2, active compounds read low 0.968 | S. cerevisiae deletion strains, locus YLR027C, strain aat2, active compounds read low 0.991 | S. cerevisiae deletion strains, locus YLR039C, strain RIC1, active compounds read low 1.02 | S. cerevisiae deletion strains, locus YLR058C, strain SHM2, active compounds read low 0.998 | S. cerevisiae deletion strains, locus YLR102C, strain apc9, active compounds read low 1.01 | S. cerevisiae deletion strains, locus YLR113W, strain HOG1, active compounds read low 1 | S. cerevisiae deletion strains, locus YLR221C, strain rsa3, active compounds read low 1.01 | S. cerevisiae deletion strains, locus YLR258W, strain gsy2, active compounds read low 1 | S. cerevisiae deletion strains, locus YLR262C, strain YPT6 (second series), active compounds read low 1.05 | S. cerevisiae deletion strains, locus YLR262C, strain YPT6, active compounds read low 0.997 | S. cerevisiae deletion strains, locus YLR268W, strain sec22, active compounds read low 1.06 | S. cerevisiae deletion strains, locus YLR320W, strain mms22, active compounds read low 0.99 | S. cerevisiae deletion strains, locus YLR330W, strain CHS5, active compounds read low 1 | S. cerevisiae deletion strains, locus YLR342W, strain FKS1 (second series), active compounds read low 1.02 | S. cerevisiae deletion strains, locus YLR342W, strain FKS1, active compounds read low 1.03 | S. cerevisiae deletion strains, locus YLR357W, strain rsc2, active compounds read low 1.05 | S. cerevisiae deletion strains, locus YLR370C, strain arc18, active compounds read low 0.987 | S. cerevisiae deletion strains, locus YLR371W, strain rom2, active compounds read low 1.02 | S. cerevisiae deletion strains, locus YLR384C, strain iki3, active compounds read low 0.996 | S. cerevisiae deletion strains, locus YLR418C, strain cdc73, active compounds read low 1.02 | S. cerevisiae deletion strains, locus YML016C, strain PPZ1, active compounds read low 1 | S. cerevisiae deletion strains, locus YML032C, strain rad52, active compounds read low 1.02 | S. cerevisiae deletion strains, locus YML120C, strain ndi1, active compounds read low 0.999 | S. cerevisiae deletion strains, locus YML124C, strain tub3, active compounds read low 1.01 | S. cerevisiae deletion strains, locus YMR058W, strain fet3, active compounds read low 1.04 | S. cerevisiae deletion strains, locus YMR078C, strain ctf18, active compounds read low 1.02 | S. cerevisiae deletion strains, locus YMR125W, strain sto1, active compounds read low 1.03 | S. cerevisiae deletion strains, locus YMR129W, active compounds read low 0.988 | S. cerevisiae deletion strains, locus YMR205C, strain PFK2, active compounds read low 0.98 | S. cerevisiae deletion strains, locus YMR223W, strain ubp8, active compounds read low 0.98 | S. cerevisiae deletion strains, locus YMR231W, strain pep5, active compounds read low 1.02 | S. cerevisiae deletion strains, locus YMR263W, strain SAP30, active compounds read low 0.995 | S. cerevisiae deletion strains, locus YMR307W, strain GAS1, active compounds read low 0.994 and 0.99 | S. cerevisiae deletion strains, locus YNL067W, strain RPL9B, active compounds read low 0.99 | S. cerevisiae deletion strains, locus YNL071W, strain lat1, active compounds read low 1.02 | S. cerevisiae deletion strains, locus YNL128W, strain TEP1, active compounds read low 1.01 and 0.994 | S. cerevisiae deletion strains, locus YNL153C, strain GIM3, active compounds read low 1.15 | S. cerevisiae deletion strains, locus YNL175C, strain NOP13, active compounds read low 1.01 | S. cerevisiae deletion strains, locus YNL183C, strain NPR1, active compounds read low 0.944 | S. cerevisiae deletion strains, locus YNL197C, strain WHI3, active compounds read low 1.01 | S. cerevisiae deletion strains, locus YNL209W, strain ssb2, active compounds read low 1.02 | S. cerevisiae deletion strains, locus YNL224C, strain SQS1, active compounds read low 1.04 | S. cerevisiae deletion strains, locus YNL233W, strain BNI4, active compounds read low 0.996 | S. cerevisiae deletion strains, locus YNL248C, strain rpa49, active compounds read low 1.03 | S. cerevisiae deletion strains, locus YNL250W, strain rad50, active compounds read low 1.01 | S. cerevisiae deletion strains, locus YNL271C, strain bni1, active compounds read low 1.02 | S. cerevisiae deletion strains, locus YNL298W, strain CLA4, active compounds read low 1.03 | S. cerevisiae deletion strains, locus YNL307C, strain MCK1, active compounds read low 1.03 | S. cerevisiae deletion strains, locus YNL322C, strain KRE1 (second series), active compounds read low 1.03 | S. cerevisiae deletion strains, locus YNR049C, strain mso1, active compounds read low 0.961 | S. cerevisiae deletion strains, locus YNR052C, strain pop2, active compounds read low 1.03 | S. cerevisiae deletion strains, locus YOL006C, strain TOP1, active compounds read low 1 | S. cerevisiae deletion strains, locus YOL012C, strain htz1 0.939 | S. cerevisiae deletion strains, locus YOL147C, strain pex11, active compounds read low 1.02 | S. cerevisiae deletion strains, locus YOR001W, strain rrp6, active compounds read low 1.01 | S. cerevisiae deletion strains, locus YOR061W, strain CKA2, active compounds read low 1 | S. cerevisiae deletion strains, locus YOR069W, strain VPS5, active compounds read low 1 | S. cerevisiae deletion strains, locus YOR070C, strain gyp1, active compounds read low 1.01 | S. cerevisiae deletion strains, locus YOR080W, strain dia2, active compounds read low 1.02 | S. cerevisiae deletion strains, locus YOR083W, strain WHI5 (second series), active compounds read low 1.01 | S. cerevisiae deletion strains, locus YOR083W, strain WHI5, active compounds read low 1 | S. cerevisiae deletion strains, locus YOR106W, strain vam3, active compounds read low 0.996 | S. cerevisiae deletion strains, locus YOR136W, strain idh2, active compounds read low 1.01 | S. cerevisiae deletion strains, locus YOR144C, strain elg1, active compounds read low 1.01 | S. cerevisiae deletion strains, locus YOR184W, strain ser1, active compounds read low 1.01 | S. cerevisiae deletion strains, locus YOR231W, strain MKK1, active compounds read low 0.997 | S. cerevisiae deletion strains, locus YOR265W, strain rbl2, active compounds read low 1.01 | S. cerevisiae deletion strains, locus YOR270C, strain vph1, active compounds read low 1.06 | S. cerevisiae deletion strains, locus YOR290C, strain snf2, active compounds read low 0.999 | S. cerevisiae deletion strains, locus YOR316C, strain cot1, active compounds read low 1.02 | S. cerevisiae deletion strains, locus YPL051W, strain arl3, active compounds read low 1.02 | S. cerevisiae deletion strains, locus YPL078C, strain atp4, active compounds read low 1.05 | S. cerevisiae deletion strains, locus YPL106C, strain sse1, active compounds read low 1.07 | S. cerevisiae deletion strains, locus YPL240C, strain hsp82, active compounds read low 0.979 | S. cerevisiae deletion strains, locus YPL256C, strain CLN2, active compounds read low 0.939 | S. cerevisiae deletion strains, locus YPR119W, strain clb2, active compounds read low 1.02 | S. cerevisiae deletion strains, locus YPR141C, strain kar3, active compounds read low 1 | S. cerevisiae deletion strains, locus YPR163C, strain tif3, active compounds read low 1.02 | S. cerevisiae deletion strains, locus YPR167C, strain met16, active compounds read low 1.02 | S. cerevisiae deletion strains, strain wtn01, active compounds read low 1.02 | S. cerevisiae strains, strain wild type, active compounds read low 0.998
